Screens as filed in PubChem.
Pf Dd2 inh = inhibitors of Plasmodium falciparum Dd2 growth; 120,000 tested, 4.3% active; Potency, µM (doses to about 28.9 µM), usual class: inhibitors; P. falciparum Dd2 growth, SYBR Green, 72 h; active = well fitted inhibition curve with a large enough effect; note: nearly all actives have a fitted effect of over 65% in size
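Readout: SYBR Green fluorescence, 485 nm excitation, 535 nm emission, after ~16 h lysis at 37C. Before that, Dd2-infected red cells (2.5% hematocrit) grew 72 h with compound, 29 uM top final concentration.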
Numbers stand for hits; - = inactive. The full list was thinned out, with hits kept by preference.

SMILES	Pf Dd2 inh
O=C1[C@H]2CN(Cc3ccc(Cl)cc3)C[C@H]2C(=O)N1Cc1ccc2c(c1)OCO2	-
CN(CCc1ccccc1)C(=O)c1cc2c(s1)CCN(C(=O)c1ccc(Cl)cc1)C2	-
CCn1ncc(CN2CC(F)(F)C[C@H]2c2nc(C(=O)NC)no2)c1C	-
Fc1ccccc1-c1cnc2n[nH]c(-c3ccc4c(c3)OCO4)c2n1	-
CC1(c2ccccc2)N(Cc2ccccc2C#N)C(=O)OC12CCN(C(=O)Cc1ccc(O)cc1)CC2 (stereo not drawn)	-
CCOC(=O)Cn1cc2c(c1-c1ccc(Cl)cc1)c(=O)n(C)c(=O)n2C	-
O=C(NC1CCCCC1)N1CCC(OC2CCN(Cc3ccccc3)CC2)CC1	-
CC(C)NC(=O)c1cc(-c2ccc(S(C)(=O)=O)cc2)c2cnn(C)c2n1	3.16µM
COc1ccc(Cl)cc1NC(=O)c1cc2ccc3ccc(C)[nH]c3c2n1	11µM
Cc1ccc(NC(=O)c2cc3n(n2)CC(c2ccc4c(c2)OCO4)OC3)cc1 (stereo not drawn)	-
COc1ccc(-c2cc(C[C@H]3CNCC[C@H]3CC(=O)NC(C)C)no2)cc1	-
COc1ncccc1-c1nc(-c2c(C)noc2C)cc2c1cc(C)n2CCN(C)C	-
Cc1[nH]cnc1-c1nccn1-c1ccc(NC(=O)CN2CCOCC2)cc1	-
COc1ccc(CN2CCCc3nc(C)nc(-c4ccc(O)cc4)c3C2)cc1	-
Cc1ccc(C(=O)N2CCCCC23Cc2ccccc2NC3=O)cc1 (stereo not drawn)	-
COCC1(C(=O)N2C[C@@H](C(=O)O)[C@H](c3ccccc3OC)C2)CCC1	-
COc1ccc(OC)c(NC(=O)Cn2c(-c3ccc(F)cc3)nc(C)cc2=O)c1	-
N#Cc1ccc(C(=O)Nc2cccc(-c3nnc4n3CCCC4)c2)cc1	1.26µM
Cc1cccc(C(=O)N2C[C@@H](F)C[C@H]2C(=O)N2CCOCC2)c1	-
Cc1cnc(C2CC2)n1CCNS(=O)(=O)c1ccccc1F	-
NC(=O)c1cccc(CN2CCC3(CC2)CC(Cc2ccccc2)=NO3)c1	-
O=C(c1cccc(F)c1F)N1CCCC2(CCNCC2)CC1	-
